Shown are actives, neighbours in structure and some others; about 2.7% of the full set was active somewhere.
ALOX12 inh = inhibitors of human 12S-lipoxygenase ALOX12 | purified 12hLO, xylenol orange hydroperoxide absorbance | Potency, µM (series often up to 108 µM), inactives show at the top dose activity change, negative = inhibition, most hits filed as inhibitors | 580,000 compounds, 1.1% hits; also: potency is read from the fitted curve at half-maximal effect; % is scaled to controls: 0 for no effect and ±100 for the full control effect
Target sequence (P18054 whole entry, looked up): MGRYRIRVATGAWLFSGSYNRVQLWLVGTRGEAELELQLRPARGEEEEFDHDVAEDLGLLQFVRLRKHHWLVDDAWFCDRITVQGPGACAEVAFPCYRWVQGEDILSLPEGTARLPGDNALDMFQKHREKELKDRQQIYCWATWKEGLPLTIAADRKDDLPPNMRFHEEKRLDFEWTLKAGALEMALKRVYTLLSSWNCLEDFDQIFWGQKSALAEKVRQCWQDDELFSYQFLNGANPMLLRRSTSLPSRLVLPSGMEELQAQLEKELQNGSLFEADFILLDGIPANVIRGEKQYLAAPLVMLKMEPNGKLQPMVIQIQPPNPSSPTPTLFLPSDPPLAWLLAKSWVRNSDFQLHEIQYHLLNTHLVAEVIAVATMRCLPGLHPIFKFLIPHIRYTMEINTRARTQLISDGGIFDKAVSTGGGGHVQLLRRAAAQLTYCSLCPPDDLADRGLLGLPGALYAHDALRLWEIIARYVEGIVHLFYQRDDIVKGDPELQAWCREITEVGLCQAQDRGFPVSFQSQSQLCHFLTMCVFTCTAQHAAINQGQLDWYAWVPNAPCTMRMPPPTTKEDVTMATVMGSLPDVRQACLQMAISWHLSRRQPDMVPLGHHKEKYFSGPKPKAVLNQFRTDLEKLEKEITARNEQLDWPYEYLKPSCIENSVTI
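Purified human 12hLO at 150 nM in 25 mM Hepes, 0.01% Triton X-100, pH 7.0, preincubated 15 min at room temperature with compound. Reaction started with 40 uM arachidonic acid, 30 min at room temperature. Hydroperoxide measured by Fe-xylenol orange, 573/405 nm absorbance ratio.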
Nrf2 inh = inhibitors of Nrf2 signaling. AID 504444. A549 ARE-Fluc reporter, luciferase luminescence, 18-24 h. Potency, µM (highest dose often 46 µM), for inactives: at the highest dose activity change, negative = inhibition, hits mostly inhibitors. 360,000 compounds, 2.1% hits; also: potency is read from the fitted curve at half-maximal effect; % is scaled to controls: 0 for no effect and ±100 for the full control effect; nearly all actives have a fitted effect of over 60% in size
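Concentration-response testing used A549 ARE_Fluc cells at 5000 cells/well. Following an 18-24 h compound incubation, viability was read by fluorescence (Ex 405/Em 525) and luciferase output by luminescence.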
A549 tox = kills or reduces viability of A549 cells in Nrf2 counter-screen | A549 ARE-Fluc cells, CellTiter-Fluor viability, 18-24 h | Potency, µM (doses to about 46 µM), without a hit: at the highest dose activity change, negative = cytotoxicity, hits mostly inhibitors | 390,000 compounds, 0.16% hits | AID 504648; also: potency is read from the fitted curve at half-maximal effect; % is scaled to controls: 0 for no effect and ±100 for the full control effect
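Cytotoxicity counterscreen: CellTiter-Fluor fluorescence was measured in A549 ARE_Fluc cells after 18-24 h of compound exposure in a concentration series. The subsequent BugLite luminescent read reports ARE-luciferase activity.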
Nrf2 activator = activators of Nrf2 (ARE) signaling; AID 624171; AREc32 ARE-luciferase reporter (MCF7-derived line), luminescence, 24 h; 410,000 compounds, 0.31% hits; Potency, µM (titrated, usually from 46.1 µM), inactives show at the highest dose activation, usual class: activators; also: potency is read from the fitted curve at half-maximal effect; % of control where 0% means no effect; nearly all actives have a fitted effect of over 65% in size
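ARE-driven firefly luciferase activity in AREc32 cells measured after a 24 hr compound exposure at 37 deg C, using Steady-Glo reagent and a 30 min room-temperature hold.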
LDHA inh = blocks human lactate dehydrogenase A; activity change, % (values are at about 110 or 230 µM); 480,000 compounds, 0.15% hits; AID 1347041; purified LDHA, NADH/diaphorase-resazurin fluorescence; hits give low values; in the data active = activity change below about -30%; inconclusive = mostly about -25% to -30%;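 also: plate controls were DMSO wells for no effect and wells without enzyme for full effect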
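LDH5 2 nM; NADH 0.06 mM, pyruvate 0.2 mM; 200 mM Tris pH 7.4, EDTA, Tween-20; 5 min RT. Detection: diaphorase 0.133 mg/mL + resazurin 37 µM, fluorescence ex540/em590 at 0 and 20 min; normalized to enzyme-free and DMSO wells.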
ERG Ets-DNA blk = inhibitors of human ERG Ets domain-DNA interaction; fluorescence polarization, His-ERG Ets domain / labelled DNA; 370,000 compounds, 0.028% hits; P11308; Potency, µM (highest dose often 76.9 µM), inactives show top-dose FP activity, negative = inhibition, hits mostly inhibitors; active = well fitted inhibition curve with a large enough effect in the polarisation, with a control signal flat; inconclusive = small, poorly fitted or top-dose-only effect, or effect the other way, or a change in a side signal; inactive = no such curve, though single readings can be large or run the other way; the % refers to the polarisation;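 also: polarization taken with two DNA probes labelled with fluorescein and Texas red; potency is read from the fitted curve at half-maximal effect; % of control where 0% means no effect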
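His-tagged ERG Ets domain (1 uM in the protein solution; 300mM KCl, 50mM Tris-HCl, 1mM EDTA, 1mM DTT, pH 7.5) received compound, then a probe mix of 5 nM fluorescein-DNA and 100nM Texas-615-DNA. Fluorescence polarization was read for both dyes.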
Numbers without * were called inactive; ? = inconclusive; / = no result shown; [ ] = remark or other dose. Unless noted, calls follow the shape of the dose curve; as a rule, active = well fitted curve in the direction sought with a large enough effect; inconclusive = small, poorly fitted or top-dose-only effect, or another doubt; inactive = no such curve, though single readings can be large; an effect the other way counts as inactive or inconclusive.

SMILES | ALOX12 inh | Nrf2 inh | A549 tox | Nrf2 activator | LDHA inh | ERG Ets-DNA blk
COc1ccc(NC(=O)Cc2cnc(-n3cccc3)s2)cc1 | 44% | / | / | / | -23 | /
CCC1=C(CC2NCCc3ccccc32)CC2c3cc(OC)c(OC)cc3CCN2C1 (stereo not given) | -16% | 3.7µM* | 7.3µM* | -1% | -3 | /
O=C(Nc1ccc2nc(-c3ccc(Br)o3)[nH]c2c1)c1cccs1 | 273% | 18µM* | ? | 7% | -5 | 7%
CN1CCN(c2ccc3c(c2)C2CC3CCN2C(=O)OCc2ccccc2)CC1 (stereo not given) | ? | ? | -3% | 10% | -7 | 6%
C=CCNC(=S)NN=C1CCCCCCC1 | 14µM* | 2% | 3% | 6% | -6 | 15%
CCc1ccccc1N(C(C)=O)c1nc(COc2ccccc2C(N)=O)cs1 | 15% | / | / | / | -30* | /
COc1ccc(S(=O)(=O)N2CCN(CC(=O)Nc3c(C)n[nH]c3C)CC2)cc1OC | 0.56µM* | -12% | 3% | 0% | -36* | 13%
O=[N+]([O-])c1ccccc1S(=O)(=O)N1CCN(C2CCN(Cc3ccccc3)CC2)CC1 | -10% | 8% | 4% | 1% | -34* | 16%
O=C(Cc1cccs1)N/N=C/C=C\c1ccco1 | ? | ? | -5% | 11µM* | 7 | 14%
COCCNC(=O)[C@@H]1Cc2cn(Cc3nccn3C)c3cccc(c23)[C@H](CC(C)C)N1 | 76%[176 µM] | / | / | / | / | /
C/C=C(\CS(=O)(=O)c1ccccc1)S(=O)(=O)c1ccccc1 | 0% | 6% | -18% | 13µM* | -1 | 1%
CC(C)NNC(=O)c1ccccc1 | 17% | / | / | / | -10 | /
Cc1c(/C=C(\C#N)C(=O)Nc2cccc(Cl)c2)c2ccccc2n1Cc1ccccc1 | ? | 8.2µM* | ? | 0% | -3 | 2%
Cc1ccccc1CS(=O)(=O)c1snnc1C | ? | ? | / | 10% | -15 | 6%
C=C1C(=O)O[C@H]2C1CC[C@@](C)(O)C13C=CC(C)(C21)C1(C3)C(=O)O[C@@H]2C3C(C)=CCC3[C@](C)(O)C[C@H](OC(C)=O)C21 (stereo not given in full) | 11% | -28% | -10% | 16µM* | 2 | 9%
COc1cccc(NC(=S)NN=C2CCCCCC2)c1 | ? | ? | 6% | 5% | -1 | -14%
CC(=O)Nc1cccc(NC(=O)CSc2ncc(-c3ccc(Cl)cc3)n2Cc2ccco2)c1 | -30% | 18µM* | -26% | -1% | -1 | 5%
CC(=O)Nc1cc(F)c(F)cc1NC(=O)c1cc2ccccc2oc1=O | -11% | / | / | / | 2 | /
Oc1ccc(/C=N/Nc2nc(-c3ccc(Cl)cc3)cc(C(F)(F)F)n2)cc1 | -28% | 16µM* | ? | -3% | 2 | -11%
Cc1ccc(NC(=O)CSc2nc(N)cc(N)n2)cc1S(=O)(=O)N1CCOCC1 | 0% | -7% | 2% | 0% | -8 | 3%
CCOc1ccc(C(C)=O)cc1COc1ccccc1C#N | -6% | / | / | / | -3 | /
CCOC(=O)c1ccc(N2C(=O)c3n[nH]c(C)c3C2c2ccccc2OC)cc1 (stereo not given) | -9% | 8.2µM* | -2% | 5% | -1 | 1%
O=C(CCc1cc(Cl)no1)N(CCS(=O)(=O)N1CCOCC1)Cc1cccnc1 | ? | / | / | / | -4 | /
COCCn1c(SCC(=O)NCc2ccccc2)nc2ccccc21 | -1% | -8% | 11% | 0% | -2 | 0%
CC(=O)c1c(C)[nH]c(C(=O)Cn2nnc(-c3ccc(C(C)C)cc3)n2)c1C | 16µM* | / | / | / | 2 | /
O=C(NCC(c1cccs1)N1CCCCC1)c1cc2ccccc2oc1=O (stereo not given) | ? | / | / | / | -1 | /
COC(=O)c1ccc(Oc2c(C)oc3cc(OC(=O)c4ccccc4F)ccc3c2=O)cc1 | ? | / | / | / | 19 | /
COc1ccc(CCC(=O)Nc2ccc(C)c(S(=O)(=O)N(C)C)c2)cc1OC | 12% | 13µM* | -2% | 0% | 0 | -2%

Screening results deposited in PubChem BioAssay by National Center for Advancing Translational Sciences (NCATS).
